# Compounds with a hit are over-represented: about 9% of the library has one in this group of screens.
# HTT ATP protect: qHTS Multiplex Assay to Identify Dual Action Probes in a Cell Model of Huntington: Cytoprotection (ATP) | PC12 HTT-Q103 induced, cytoprotection, ATP luminescence, 40 h | Potency, µM (titrated, usually from 56.4 µM), inactives show cytoprotection (ATP increase), actives largely listed as activators | actives 0.14% (n = 230,000) | AID 1471, 2008; note: % of control where 0% means no effect; nearly all actives have a fitted effect of over 45% in size
#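 Huntington model: PC12 line, ecdysone-inducible HTTQ103 exon1–GFP, tebufenozide 100 nM. Test articles in a dose series. Endpoint luminescence from cellular ATP.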
# Luc counter: Counterscreen for Luciferase (Kinase-Glo TM) Inhibition. actives 0.28% (n = 200,000). AID 1379, 2008. Kinase-Glo luciferase, ATP luminescence, 8 min. Potency, µM (doses to about 38.3 µM), for inactives: at the highest dose activity change, negative = inhibition, hits mostly inhibitors; note: % is set by controls: 0 for no effect and ±100 for the full control effect; nearly all actives have a fitted effect of over 60% in size
#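 Light output from Kinase-Glo luciferase with luciferin and 10 uM ATP in 50 mM imidazole pH 7.2, KCl, MgCl2, Tween 20, BSA; compound pin-delivered, 8-min ambient incubation, then luminescence read.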
# HttQ103 aggreg: qHTS Multiplex Assay to Identify Dual Action Probes in a Cell Model of Huntington: Aggregate Formation (GFP); actives 1.1% (n = 220,000); Potency, µM (doses to about 46.1 µM), without a hit: top-dose activity change, negative = inhibition, most hits filed as inhibitors; PC12 HttQ103-GFP aggregates, Acumen cytometry, 40 h; AID 1688, 2009; note: % is set by controls: 0 for no effect and ±100 for the full control effect; nearly all actives have a fitted effect of over 60% in size
#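 Inducible Q103 Huntingtin exon 1–GFP PC12 line, 1500 cells/well in phenol red free DMEM with 5% equine and 5% calf serum. Tebufenozide 100 nM induced expression; compounds titrated; aggregates quantified by cytometry.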
# HPGD block: qHTS Assay for Inhibitors of HPGD (15-Hydroxyprostaglandin Dehydrogenase) | 15-hydroxyprostaglandin dehydrogenase [NAD(+)] (Homo sapiens), P15428 | AID 894, 2007 | Potency, µM, inactives show top-dose activity change, negative = inhibition, most hits filed as inhibitors | purified HPGD, NADH fluorescence kinetic, PGE2 substrate | actives 4.3% (n = 150,000); active = well fitted inhibition curve with a large enough effect, not every such curve was filed as active; inconclusive = small, poorly fitted or top-dose-only effect, or another doubt; inactive = no such curve, though single readings can be large or run the other way; note: % is set by controls: 0 for no effect and ±100 for the full control effect
# Target sequence (P15428 whole entry, looked up): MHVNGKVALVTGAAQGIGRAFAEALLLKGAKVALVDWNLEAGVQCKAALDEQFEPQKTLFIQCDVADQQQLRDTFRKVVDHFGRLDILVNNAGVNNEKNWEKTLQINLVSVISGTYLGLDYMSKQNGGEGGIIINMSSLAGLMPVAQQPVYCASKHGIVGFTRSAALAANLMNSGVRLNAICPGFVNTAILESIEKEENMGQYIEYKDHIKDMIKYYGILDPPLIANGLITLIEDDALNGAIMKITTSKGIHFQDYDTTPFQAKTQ
#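 20 nM HPGD preincubated 15 min at room temperature with compound in 50 mM Tris-HCl pH 8, 0.01% Tween 20. Started with 1 mM NAD+ and 30 uM prostaglandin E2; NADH fluorescence (360/450 nm) read 5 times over 30-s intervals, last minus first.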
# LMNA splice mod: qHTS Assay for Modulators of Lamin A Splicing; HeLa LMNA splicing GFP/RFP minigene ratio, 48 h; Potency, µM (titrated, usually from 46.1 µM), without a hit: top-dose ratio change, negative = inhibition, actives largely listed as inhibitors; actives 0.01% (n = 200,000); active = well fitted inhibition curve with a large enough effect in the signal ratio, with a control signal flat, not every such curve was filed as active; inconclusive = small, poorly fitted or top-dose-only effect, or effect the other way, or a change in a side signal; the % refers to the signal ratio; note: % is set by controls: 0 for no effect and ±100 for the full control effect
#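 Read-out is the ratio of GFP to DsRed2 object intensity, acquired by 488 nm laser-scanning cytometry on HeLa lamin A-EGFP minigene reporter cells. Compound incubation 48 hrs at 37 °C in Opti-MEM with 2% FBS; DMSO 0.5% final.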
# ALDH1A1 inh: qHTS Assay for Inhibitors of Aldehyde Dehydrogenase 1 (ALDH1A1); actives 7.3% (n = 220,000); Potency, µM (series often up to 75.3 µM), for the others: at the highest dose activity, negative = inhibition, actives largely listed as inhibitors; Purified ALDH1A1, NADH fluorescence, propionaldehyde substrate; Aldehyde dehydrogenase 1A1 (Homo sapiens), P00352; active = well fitted inhibition curve with a large enough effect, not every such curve was filed as active; inconclusive = small, poorly fitted or top-dose-only effect, or another doubt; inactive = no such curve, though single readings can be large or run the other way;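 note: plate controls were no enzyme wells and a reference inhibitor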
# An asterisk follows results filed as active; ? = inconclusive; / = no result given; ! = not active in a repeat; [ ] = another dose, or the depositor's remark. Unless noted, calls come from the whole dose curve; as a rule, active = well fitted curve in the direction sought with a large enough effect; inconclusive = small, poorly fitted or top-dose-only effect, or another doubt; inactive = no such curve, though single readings can be large; an effect the other way counts as inactive or inconclusive. Potency is the fitted concentration of half-maximal effect.
SMILES,HTT ATP protect,Luc counter,HttQ103 aggreg,HPGD block,LMNA splice mod,ALDH1A1 inh
CCc1nc(NC(C)C)c2oc3ccccc3c2n1,-27%,1%,-14%,-13%,12%,?
CCCN1C(=O)CC(C(=O)OC)=C1C,4%,3%,11%,-6%,7%,-4%
COCCNC(=O)c1nn2cccnc2c1Cl,19%,-3%,-3%,?,14%,4%
CCCCCC(=O)NC(=S)Nc1ccc2oc(=O)ccc2c1,4%[10 µM],-3%,5%,/,31%[46 µM],7.1µM*
Cn1c(=O)c2c(nc(SCC(=O)c3ccccc3F)n2C)n(C)c1=O,-18%[10 µM],-1%,-10%[9.22 µM],/,/,18µM*
O=S(=O)(Nc1ccc2c(c1)OCCO2)c1ccc2oc3ccccc3c2c1,-1%[0.074 µM],2%,11µM*,28µM*,?,?
CC1CCN(C(=O)COc2ccccc2F)CC1,-33%,-2%,1%,25µM*,2%,-6%
CCOC(=O)CSC1=NC(=O)CS1,-9%,-9%,-1%,14µM*,?,32µM*
Cn1c(=O)[nH]c(=O)c2c1nc(Br)n2CCC(=O)c1ccccc1,9%[10 µM],-9%,-5%,-9%,3%,3.5µM*
O=C(OCn1nnc2ccccc2c1=O)C1CCCCC1,-16%[10 µM],-5%,-8%,11µM*,8%,16µM*
CCC(=O)Nc1cccc(NC(=S)NC(=O)c2ccccc2Cl)c1,-30%,-1%,-13%,-5%,-16%,2%
CCc1c(C)sc(NC(=O)c2noc(C)c2[N+](=O)[O-])c1C#N,18%,2%,0%,/,-6%[46 µM],18µM*
Cc1ccccc1N1CCN(Cc2c[nH]c3ccccc23)CC1,-53%[10 µM],-7%,22µM*,-3%,?,-6%
CN(C)c1cccc(N=C2C=C(N3CCOCC3)CC(C)(C)C2)c1,-3%,1%,?,-7%,11%,3%
O=C1c2ccccc2C(=O)N1CSc1nnc(Nc2ccccc2)s1,-12%,0%,21%,/,-5%[46 µM],?
CC1C/C(=N\NC(=O)c2ccc(NS(=O)(=O)c3ccc(Br)cc3)cc2)CC(C)(C)C1 (configuration not stated),6%[10 µM],-5%,8%,-6%,-4%,3.5µM*
CCn1c(SCC(=O)N/N=C/C(C)=C/c2ccco2)nnc1-c1ccccc1,-17%,1%,-4%,-13%,0%,20µM*
O=C(N1CCCCCC1)N1CCN(S(=O)(=O)c2ccccc2)CC1,18%,6%,-11%[9.22 µM],-6%,6%,6.3µM*
COc1ccc(NC(=O)CSc2nnc(Cc3cccn3C)n2-c2ccc(F)cc2)cc1,-13%,7%,-3%,2%,-12%,?
CC(C)Cn1c(-c2ccccc2F)n[nH]c1=S,5%,2%,11%,-24%,0%,-12%
CC(=O)Nc1cccc2c1C(=O)N(c1ccccc1OC(C)=O)C2=O,-5%[10 µM],0%,-1%[9.22 µM],/,/,-6%
CC(=O)Nc1ccc(S(=O)(=O)NCc2ccc3c(c2)cc(C)n3C)cc1,-26%,0%,?,-5%,-12%,?
Cc1ccccc1NC(=O)Cc1nnc(NC(=O)Nc2ccccc2F)s1,0%[10 µM],/,-4%[9.22 µM],/,/,/
CN(C)CCOc1ccccc1Cc1ccccc1,-21%,-1%,-10%,-2%,?,-11%
O=C(NCc1ccc2c(c1)OCO2)c1ccc(COc2cccc(Cl)c2)o1,-16%[10 µM],-2%,28µM*,-17%,?,?
SMILES,HTT ATP protect,Luc counter,HttQ103 aggreg,HPGD block,LMNA splice mod,ALDH1A1 inh
Cc1cc(Nc2ccccc2)n(-c2ccccc2)n1,-5%,-5%,3%,18µM*,28%,-1%
CCCCCCCn1ccc(=N)cc1,-54%,0%,1.1µM*,-3%,?,1%
COCn1c(=O)c2c(nc(SC3=NCCS3)n2Cc2ccccc2C)n(COC)c1=O,-13%,-8%,8%,-17%,4%,2.8µM*
Cc1ccc(S(=O)(=O)NC(CC(=O)NCc2ccco2)c2ccco2)cc1 (configuration not stated),5%[10 µM],4%,11%,-13%,-5%,25µM*
CCOCCCNc1nc(=S)[nH]c2cc(OC)c(OC)cc12,-26%,-6%,7%,-6%,?,6%
Cc1ccc(-c2nn(-c3ccccc3)cc2C(=O)N2CCOCC2)cc1C,-20%,5%,4%,/,-18%[46 µM],10µM*
CCCCC(=O)NC(=S)NNC(=O)c1ccc(OC)cc1,11%[10 µM],-1%,10µM*,/,?,-12%
S=c1[nH]nc(C2CCCCC2)n1/N=C/c1ccco1,3%[0.074 µM],-2%,5%,?,16%,?
COc1ccc(NC(=S)NC(NC(=O)/C=C/c2ccccc2)C(Cl)(Cl)Cl)cc1 (configuration not stated),-56%,-1%,-4%,-3%,?,7%
O=C(N/N=C/c1cccnc1)C1CCCCC1,?,/,12%,/,/,?
CCOC(=O)c1sc(=S)n(-c2ccccc2Cl)c1SC,13%,2%,-16%,18µM*,?,18µM*
CC[N+]1=C(C)C(C)(C)c2cc(C)ccc21,-112%,-4%,2.5µM*,/,?,-2%
COc1ccccc1-c1noc(CCC(=O)Nc2ccccc2Cl)n1,10%[10 µM],-1%,-5%,25µM*,-15%,28µM*
CC1(C)CC(=O)C=C(Nc2ccc(F)cc2)C1,-2%[10 µM],3%,-7%,-17%,-11%,?
O=C(Nc1ccc(C(F)(F)F)cc1)c1cc(-c2cccnc2)nc2ccc(Br)cc12,-46%,-2%,-24%,-3%,?,0%

# Screening results (PubChem BioAssay)
